A short description of assay [1]: BSK_BT_PBMCCytotoxicity: PBMC Cytotoxicity Assessment in the BioMAP Diversity Plus: BT Assay (AID 2284225).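 Further: PBMC viability measured by Alamar Blue dye reduction fluorescence.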 The note with it: primary human B cells with PBMC. In a few lines:
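PBMC (75,000/well) pretreated with compound 1 h, then activated with SEB and TSST-1 (20 ng/mL each final), incubated 90 h; Alamar Blue added 6 h, fluorescence read at 546/580 nm. Fitted relative to DMSO.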

Read-out in assay [2]: Secreted IgG (sIgG), gene 3500
Kind of assay: BSK_BT_sIgG: BioMAP Diversity Plus: BT Assay for Secreted IgG (sIgG) Biomarker Activity (AID 2284226). The following applies: primary human B cells with PBMC. In a few lines: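 Read-out: ELISA for secreted IgG after 24 h of chemical exposure in a B cell plus PBMC co-culture. Values reflect upward-direction fitting against DMSO negative controls.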

The nature of assay [3]: BSK_BT_Bcell_Proliferation: Viability Assessment in the BioMAP Diversity Plus: BT Assay for B cell Proliferation (AID 2284227). The note with it: primary human B cells with PBMC. The gist of the method:
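Using a human primary B cell–PBMC co-culture, the assay measures total protein by sulforhodamine B absorbance as a gauge of proliferation after 72 h. Analysis followed the positive fitting direction with DMSO as baseline.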

Read-out in assay [4]: Interleukin 6 (IL6), IL6 (gene 3569)
Kind of assay: BSK_BT_xIL6: BioMAP Diversity Plus: BT Assay for Interleukin 6 (IL6) Biomarker Activity (AID 2284228). The following applies: primary human B cells with PBMC. In a few lines:
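IL-6 secretion measured (Luminex xMAP) in human primary B cell + PBMC co-culture at 24 h of chemical exposure; DMSO served as negative control and activity baseline, with curves fitted for increase.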

Read-out in assay [5]: Interleukin 17A (IL17A), IL17A (gene 3605)
Kind of assay: BSK_BT_xIL17A: BioMAP Diversity Plus: BT Assay for Interleukin 17A (IL17A) Biomarker Activity (AID 2284229). The following applies: primary human B cells with PBMC. In a few lines:
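Human primary B cells plus PBMC, treated 24 h with chemicals; supernatant IL-17A quantified on Luminex xMAP beads. Gain of signal over DMSO control scored as activity.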

Read-out in assay [6]: Vascular cell adhesion molecule 1 (VCAM1), VCAM1 (gene 7412)
In words: BSK_MyoF_VCAM1: BioMAP Diversity Plus: MyoF Assay for Vascular cell adhesion molecule 1 (VCAM1) Biomarker Activity (AID 2284231). The following applies: primary human lung fibroblasts. The gist of the method: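 VCAM-1 levels, lung fibroblasts, ELISA, 24 h exposure, increase scored relative to DMSO.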

Assay [7] is described as follows: CCTE_Mundy_HCI_Cortical_NOG_NeuriteCount: CCTE's Neurite Outgrowth Assay in rat cortical cells for Neurite Count, Mundy Lab (AID 2284212).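 Further: cells fixed about two days after chemical exposure began.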 The gist of the method: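 Neurite number per cell from high-content imaging of betaIII-tubulin immunostaining, with Hoechst nuclear counterstain.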
A short description of assay [8]: CCTE_Mundy_HCI_Cortical_NOG_NeuriteLength: CCTE's Neurite Outgrowth Assay in rat cortical cells for Neurite Length, Mundy Lab (AID 2284213).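 On AC50: neurites imaged about 48 to 50 h after chemical exposure began.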 In a few lines:
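Neurite length was read by high-content imaging of βIII-tubulin-labelled neurites in rat primary cortical cultures. Activity was fitted relative to DMSO.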

Assay [9] can be described thus: CCTE_Mundy_HCI_Cortical_Synap_Neur_Matur_NeuriteLength: CCTE's Synaptogenesis and Neurite Maturation Assay in rat cortical cells for Neurite Length, Mundy Lab (AID 2284214). The gist of the method: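 Rat cortical neurons, AraC at DIV 5; compound + media change DIV 7, end DIV 12 (288.33 h). Fix, MAP2/synaptophysin/Hoechst immunostain, automated HCI of neurite length vs DMSO.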

Assay [10] in a line: CCTE_Mundy_HCI_Cortical_Synap_Neur_Matur_NeuriteSpotCountPerNeuron: CCTE's Synaptogenesis and Neurite Maturation Assay in rat cortical cells for Neurite Spot Count per Neuron Count, Mundy Lab (AID 2284215). The gist of the method:
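Developing rat cortical neurons, with glia suppressed by AraC, are exposed to chemicals from DIV 7 to DIV 12. Automated fluorescence imaging of MAP2-labelled neurites and synaptophysin puncta yields a count per neuron, normalised against DMSO wells.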

A short description of assay [11]: CCTE_Mundy_HCI_Cortical_Synap_Neur_Matur_SynapseCount: CCTE's Synaptogenesis and Neurite Maturation Assay in rat cortical cells for Synapse Count, Mundy Lab (AID 2284218). In a few lines: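 Primary rat cortical culture; AraC DIV 5 to arrest glia; compound + media change DIV 7; terminated DIV 12. PFA/Hoechst fix, anti-MAP2 + anti-synaptophysin immunostain; HCI synapse count/neuron; DMSO = baseline.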

Assay [12] in a line: CCTE_Mundy_HCI_Cortical_Synap_Neur_Matur_NeuriteCount: CCTE's Synaptogenesis and Neurite Maturation Assay in rat cortical cells for Neurite Count, Mundy Lab (AID 2284222).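 Further: exposure from day 7 to day 12 in vitro with readout at day 12.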 In a few lines: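 In this multiplexed morphology readout, rat primary cortical neurons are fixed at DIV 12 following dosing at DIV 7 and stained for MAP2, synaptophysin and nuclei. High-content image analysis yields neurite count.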

A short description of assay [13]: CCTE_Mundy_HCI_Cortical_Synap_Neur_Matur_CellBodySpotCount: CCTE's Synaptogenesis and Neurite Maturation Assay in rat cortical cells for Cell Body Spot Count, Mundy Lab (AID 2284223). The gist of the method:
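Chemicals were applied to AraC-treated rat primary cortical cells at DIV 7 and measured at DIV 12. Fixed cells were labelled for MAP2, synaptophysin and nuclei, and high-content imaging gave cell body synaptophysin spot counts per neuron relative to DMSO.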

The nature of assay [14]: CCTE_Mundy_HCI_Cortical_NOG_NeuronCount: CCTE's Neurite Outgrowth Assay in rat cortical cells for Neuron Count, Mundy Lab (AID 2284236; active means hit-call score of the fitted dose curve at least 0.9, where 1 is the maximum;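 further: neurons counted by imaging betaIII-tubulin and Hoechst stained cortical cells; cells exposed to compound for about 48 hours before fixation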). The gist of the method: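 Read-out: neuron number by high-content imaging of betaIII-tubulin (Alexa Fluor-488) and Hoechst-labelled rat primary cortical cells.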
A short description of assay [15]: CCTE_Mundy_HCI_hNP1_Pro_ResponderAvgInten: CCTE's Proliferation Assay in human neuroprogenitor cells, Mundy Lab (AID 2284224; active means hit-call score of the fitted dose curve at least 0.9, where 1 is the maximum;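 further: human neural progenitor cells hNP1 derived from WA09 embryonic stem cells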). In a few lines:
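Proliferation read as average intensity of BrdU-positive cells, imaged at 26.25 h post-dosing: chemical exposure started after 40–44 h culture, BrdU during final 4 h, paraformaldehyde fixation. Positive-direction fit relative to DMSO.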

The nature of assay [16]: UKN4_HCS_LUHMES_cell_viability: Viability Assessment in the University of Konstanz (UKN) Leist Lab Neurite Outgrowth Assay in human LUHMES cells (UKN4) (AID 2284232). The gist of the method:
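Fluorescence intensity from high-content imaging of Hoechst H-33342/calcein-AM-stained cells served as the viability read-out. Human LUHMES precursors were differentiated 2 days, replated and treated 24 h; curves were fitted bidirectionally against DMSO.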

Assay [17] can be described thus: UKN2_HCS_IMR90_cell_viability: Viability Assessment in the University of Konstanz (UKN) Leist Lab Neural Crest Cell Migration Assay in human induced IMR90 Pluripotent Stem Cells (UKN2) (AID 2284233).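 Further: viability of neural crest cells differentiated from IMR90 iPSC measured by calcein-AM fluorescence imaging.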 The gist of the method: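 Neural crest cells derived from IMR90 iPSC migrate into a stopper-free zone for 24 h in EGF/FGF medium, then are exposed to compound for 24 h. Viability assessed by calcein-AM and Hoechst staining with high-content imaging, fitted bidirectionally versus DMSO.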

Results filed as inconclusive are left out. Some structures have more than one record in an assay (separate samples or runs), and their calls can disagree. Calls of active or inactive are those of the source. How the source made its calls, unless noted: active means hit-call score of the fitted dose curve at least 0.9, where 1 is the maximum; inactive means score below 0.9.

Consider `CC(C)(c1cc(Br)c(OCCO)c(Br)c1)c1cc(Br)c(OCCO)c(Br)c1`, for which, in [1], the outcome was inactive. In addition, the AC50 in assay [2] was 8.71 µM (active); in assay [3] it was 21.2 µM (active); in assay [4], 16.2 µM (active); in assay [5] it was 20.8 µM (active); in [6], 7.89 µM (active).
With `CCCCNc1ccc(NCCCC)c2c1C(=O)c1ccccc1C2=O`, the result in assay [1], in assay [2], in assay [3], in assay [4], in assay [5] and in assay [6] was inactive.
As to `CCCCC/C=C\C/C=C\CCCCCCCC(=O)OC`, the AC50 in assay [1] is 24.3 µM (active); in assay [2], 20 µM (active); in assay [3], 26.3 µM (active); in assay [4], 24.8 µM (active); in assay [5] it was 23.8 µM (active). Besides, in assay [6], the outcome was inactive.
In the case of `C=CC(=O)OCC(Br)CBr` (centres undefined), the half-maximal activity concentration (AC50) in [1] was 20.5 µM (active); in assay [2] it was 7.95 µM (active); in assay [3] it was 20 µM (active); in [4], 12.9 µM (active); in assay [5], 7.7 µM (active); in assay [6], 20 µM (active).
Turning to `C=CCOc1c(Br)cc(Br)cc1Br`, the result in assay [1], in assay [2], in assay [3], in [4] and in [5] was inactive. Further, the half-maximal activity concentration (AC50) in [6] was 23.7 µM (active).
`O=c1c2ccccc2oc2ccccc12`: the outcome in [1], in assay [3], in assay [4], in assay [5] and in assay [6] was inactive. The AC50 in [2] is 11.7 µM (active).
Consider `S=C(NC1CCCCC1)NC1CCCCC1`, for which the result in assay [1], in assay [4], in assay [5] and in assay [6] was inactive. Besides, the half-maximal activity concentration (AC50) in [2] was 20 µM (active); in assay [3] it was 31.2 µM (active).
`c1ccc(-c2ccccn2)nc1`: the result in [1], in assay [3], in [4], in [5] and in assay [6] was inactive. In [2], the half-maximal activity concentration (AC50) was 20 µM (active).
As for `C/C=C\C/C=C/CCCCCCCCOC(C)=O`, the AC50 in assay [1] is 20 µM (active); in assay [2] it was 17 µM (active); in assay [3] it was 28 µM (active); in assay [4] it was 15.2 µM (active); in assay [5], 15.1 µM (active). In [6], the outcome was inactive.
For the compound `N#[N+]c1ccc2c(S(=O)(=O)[O-])cccc2c1O`, the result in assay [1], in assay [2], in assay [3], in assay [4], in [5] and in [6] was inactive.
With `O=C(Cl)c1cc(C(=O)Cl)cc(C(=O)Cl)c1`, the AC50 in [1] is 28 µM (active); in [2] it was 14.6 µM (active); in [3], 29.3 µM (active); in assay [4] it was 27.6 µM (active); in assay [5], 15.4 µM (active); in assay [6], 35.3 µM (active).
With `CCO[Si](CCCN=C=O)(OCC)OCC`, the result in assay [1], in assay [2], in [3], in [4], in assay [5] and in [6] was inactive.
For `C=CCOCC(O)CCl` (centres undefined), the result in assay [1], in assay [3], in assay [4], in assay [5] and in assay [6] was inactive. Moreover, in assay [2], the AC50 is 20 µM (active).
As to `CC1(C)S[C@@H]2[C@H](NC(=O)COc3ccccc3)C(=O)N2[C@H]1C(=O)O`, the compound was classed as inactive in assay [7], in assay [8], in [9], in [10], in [11] and in assay [12]. The compound was called inactive in assay [13] and in [14].
For the compound `Nc1ncn([C@@H]2O[C@H](CO)[C@@H](O)[C@H]2O)c(=O)n1`, the result in assay [7], in assay [8], in assay [9], in [10], in [11] and in [12] was inactive. In addition, the call in assay [13], in [17] and in [14] was inactive. Also, the AC50 in assay [8] was 7.87 µM (active); in assay [15] it was 8.32 µM (active); in assay [16], 16.5 µM (active); in [17] it was 6.91 µM (active).

For the origin of these results see PubChem BioAssay (EPA / NIEHS).
